Experimental data taken from PubChem BioAssay (NCATS).
Several values for one entry are separate records, joined by “and”; a condition that tells them apart may be missing. Equal values may be shown once. Records with an inconclusive call do not appear. Activity calls are given as the source filed them. Unless noted, the call rests on the fitted dose curve; in most records, active means well fitted curve in the direction sought with a large enough effect; inconclusive means small, poorly fitted or top-dose-only effect, or another doubt; inactive means no such curve, though single readings can be large; an effect the other way counts as inactive or inconclusive.

Columns and labels:
[1] = qHTS for Inhibitors of Plasmodium falciparum (DD2) proliferation (AID 504314);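 further: parasite DNA measured by SYBR Green fluorescence after red cell lysis; plate controls were DMSO vehicle for no effect and artemisinin wells for full effect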
How it was run: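 Parasite proliferation measured as SYBR Green signal from Plasmodium DNA, mature erythrocytes lacking DNA. 72 h incubation, 37C; activity scaled between vehicle and 0.29 uM artemisinin, with correction from vehicle-only plates.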

[2] = qHTS for Inhibitors of Plasmodium falciparum (GB4) proliferation (AID 504315);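 further: 0% = DMSO vehicle and -100% = 0.29 µM artemisinin control; nearly all actives have a fitted effect of over 50% in size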
How it was run: (§1)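 Parasite growth measured as SYBR Green DNA fluorescence (ex 485, em 535 nm) after overnight lysis following 72 h culture at 37 °C, 0.3% parasitemia, 2.5% hematocrit. Values normalized against DMSO and 0.29 uM artemisinin controls, with plate-stack correction.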

[3] = qHTS for Inhibitors of Plasmodium falciparum (7G8) proliferation (AID 504316);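 further: series mostly up to about 6.7 µM; 0% = DMSO vehicle and -100% = 0.29 µM artemisinin full kill; nearly all actives have a fitted effect of over 65% in size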
How it was run: as §1

[4] = qHTS for Inhibitors of Plasmodium falciparum (HB3) proliferation (AID 504318);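 further: 0% = DMSO vehicle and -100% = artemisinin control; nearly all actives have a fitted effect of over 60% in size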
How it was run: as §1

[5] = biological target: Atrial natriuretic peptide receptor 1 (Homo sapiens) (UniProt P16066); test: Natriuretic polypeptide receptor (hNpr1) antagonism - Pilot CMLD screen (AID 1347052; calls by dose curve;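 further: cGMP level read as GloSensor luciferase luminescence after agonist stimulation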; further: potency means the concentration at half of the fitted maximal effect)
[6] = qHTS for Inhibitors of Plasmodium falciparum (CP250) proliferation (AID 504320);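 further: plate controls were DMSO vehicle for no effect and 0.29 µM artemisinin control for full effect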
How it was run: as §1

Chain of Atrial natriuretic peptide receptor 1 (Homo sapiens) (P16066 whole entry, looked up): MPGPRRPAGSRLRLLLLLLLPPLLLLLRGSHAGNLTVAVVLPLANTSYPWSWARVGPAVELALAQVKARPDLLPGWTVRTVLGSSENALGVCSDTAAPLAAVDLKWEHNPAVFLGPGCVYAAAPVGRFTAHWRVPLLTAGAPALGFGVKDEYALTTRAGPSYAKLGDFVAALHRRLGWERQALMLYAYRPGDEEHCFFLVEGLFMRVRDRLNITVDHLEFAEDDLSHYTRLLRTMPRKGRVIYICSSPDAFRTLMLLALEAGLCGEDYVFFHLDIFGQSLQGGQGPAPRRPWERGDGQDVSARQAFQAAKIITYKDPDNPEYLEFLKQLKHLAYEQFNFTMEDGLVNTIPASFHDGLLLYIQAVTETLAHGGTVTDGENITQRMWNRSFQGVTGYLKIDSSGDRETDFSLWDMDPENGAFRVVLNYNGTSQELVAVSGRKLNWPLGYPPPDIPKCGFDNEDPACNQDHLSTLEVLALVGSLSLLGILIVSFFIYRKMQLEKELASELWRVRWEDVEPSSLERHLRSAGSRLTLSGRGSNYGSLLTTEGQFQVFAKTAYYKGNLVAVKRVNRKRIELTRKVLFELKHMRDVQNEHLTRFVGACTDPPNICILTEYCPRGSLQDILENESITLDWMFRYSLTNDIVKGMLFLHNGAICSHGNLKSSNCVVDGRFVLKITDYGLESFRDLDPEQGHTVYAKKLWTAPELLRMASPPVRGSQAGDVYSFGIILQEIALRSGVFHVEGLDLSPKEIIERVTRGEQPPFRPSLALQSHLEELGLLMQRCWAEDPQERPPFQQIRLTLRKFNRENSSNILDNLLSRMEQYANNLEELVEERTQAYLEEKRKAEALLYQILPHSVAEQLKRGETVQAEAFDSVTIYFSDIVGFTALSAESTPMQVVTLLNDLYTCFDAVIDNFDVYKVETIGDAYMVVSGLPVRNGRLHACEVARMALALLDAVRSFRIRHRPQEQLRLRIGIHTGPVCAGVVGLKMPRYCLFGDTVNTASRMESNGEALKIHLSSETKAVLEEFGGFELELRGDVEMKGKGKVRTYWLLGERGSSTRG

C[C@@H]1[C@@H](c2ccccc2)Cc2nc3ccccc3nc2C[C@H]1C(=O)N1CCCC1
inactive: Potency [1] | Potency [2] | Potency [3] | Potency [4] | Potency [5]

C=CCOC(=O)N[C@H](c1ccccc1)C(C(C)=O)C(C)=O
inactive: Potency [1] | Potency [2] | Potency [3] | Potency [4] | Potency [5]

CCN1C(=NCc2ccc(OC)cc2)NC(c2cccc(C(F)(F)F)c2)C(C(=O)OC)=C1C (stereo unspecified)
inactive: Potency [1] | Potency [2] | Potency [3] | Potency [4] | Potency [5]

C=CCOC(=O)NC(c1ccc(F)c(F)c1)C(C(C)=O)C(=O)OC (stereo unspecified)
inactive: Potency [1] | Potency [2] | Potency [3] | Potency [4] | Potency [5]

CC(=O)OC[C@H]1O[C@H](C#Cc2ccccc2Cl)C=C[C@H]1OC(C)=O
inactive: Potency [1] | Potency [2] | Potency [3] | Potency [4] | Potency [5]

CCCCc1nc2c(c3c1C[C@H](C)OC3)CN(C(=O)c1ccco1)CC2
inactive: activity, negative = inhibition [1] -0.515% [at 1.12 µM] | Potency [2] | Potency [3] | Potency [4] | Potency [5]

CCN1C(=NCCCOC(C)C)N[C@H](c2ccccc2)[C@H](C(=O)OC)[C@H]1C
inactive: Potency [1] | Potency [2] | Potency [3] | Potency [4] | Potency [5]

COC(=O)c1cc(C(=O)OC)n2ccc3cc(OC)c(OC)cc3c12
active: Potency [5] 531 nM
inactive: Potency [1] | Potency [2] | Potency [3] | Potency [4] | Potency [6]

COc1ccc2c(c1)O[C@@H](c1cccc(C(F)(F)F)c1)[C@H](O)C2=O
inactive: Potency [1] | Potency [2] | Potency [3] | Potency [4] | Potency [5]

CCN1C(=NCCc2ccc(Br)cc2)NC(c2ccccc2)C(C(=O)OC)=C1C (stereo unspecified)
inactive: Potency [1] | Potency [2] | Potency [3] | Potency [4] | Potency [6] | Potency [5]

COC(=O)N1C(C)=Cc2ccccc2C1CC(C)=O (stereo unspecified)
inactive: activity, negative = inhibition [1] -3.47% [at 1.12 µM] and -2.49% [at 1.12 µM] | Potency [2] | Potency [3] | Potency [4] | Potency [6] | Potency [5]

COC(=O)N[C@H](CC(C)=O)c1ccc(F)cc1
inactive: Potency [1] | Potency [2] | Potency [3] | Potency [4] | Potency [6] | Potency [5]

CC1(C)O[C@H]2OC([C@H](O)CON3C(=O)c4ccccc4C3=O)[C@H](O)[C@@H]2O1 (stereo partly specified)
inactive: Potency [1] | Potency [2] | Potency [3] | Potency [4] | Potency [6] | Potency [5]

CC1(OC(=O)c2cccs2)C(=O)C=C2C=C3CCCN3C=C2C1=O (stereo unspecified)
inactive: activity, negative = inhibition [1] -0.249% [at 1.12 µM] | Potency [2] | Potency [3] | Potency [4] | Potency [6] | Potency [5]

C=CC[C@@H]1C=C[C@@H](ON=C2[C@H]3CCn4c(=O)n(-c5ccccc5)c(=O)n4[C@@H]3[C@H](O)[C@@H]3O[C@H]23)[C@@H](CO)O1
inactive: Potency [1] | Potency [2] | Potency [3] | Potency [4] | Potency [6] | Potency [5]

O=C(C=Cc1ccc2c(c1)OCO2)c1ccc(F)cc1
inactive: Potency [1] | Potency [2] | Potency [3] | Potency [4] | Potency [6] | Potency [5]

C=C=CCCN1C(=O)NC(c2ccccc2)C(C(=O)OC)=C1C (stereo unspecified)
inactive: Potency [1] | Potency [2] | Potency [3] | Potency [4] | Potency [6] | Potency [5]

COC(=O)CC=C[C@@H](C)[C@@H](C=NOC[C@@H](O)[C@H]1O[C@@H]2OC(C)(C)O[C@H]2[C@@H]1O)OC
inactive: Potency [1] | Potency [2] | Potency [3] | Potency [4] | Potency [6] | Potency [5]

COCCN1C(=O)NC(c2ccco2)C(C(=O)OC)=C1C (stereo unspecified)
inactive: Potency [1] | Potency [2] | Potency [3] | Potency [4] | Potency [6] | Potency [5]

COC(=O)NC(C=Cc1ccccc1)C(C(C)=O)C(=O)OC (stereo unspecified)
inactive: Potency [1] | Potency [2] | Potency [3] | Potency [4] | Potency [6] | Potency [5]

COC(=O)CC=C[C@H](C)[C@@H](NC(=O)C(F)(F)F)c1ccccc1Br
inactive: Potency [1] | Potency [2] | Potency [3] | Potency [4] | Potency [6] | Potency [5]

CC(=O)OC[C@H]1O[C@H](C#Cc2ccccc2)C=C[C@@H]1OC(C)=O
inactive: Potency [1] | Potency [2] | Potency [3] | Potency [4] | Potency [6] | Potency [5]

CC(=O)OC[C@H]1O[C@H](c2ccc(C(C)=O)cc2)C=C[C@H]1OC(C)=O
inactive: Potency [1] | Potency [2] | Potency [3] | Potency [4] | Potency [6] | Potency [5]

CCN1C(=NCc2ccc3c(c2)OCO3)NC(CCc2ccccc2)C(C(=O)OC)=C1C (stereo unspecified)
inactive: Potency [1] | Potency [2] | Potency [3] | Potency [4] | Potency [5]

C=CCN1C=C2C(=O)C(C)(OC(=O)C3CCCC3)C(=O)C=C2C=C1c1ccsc1 (stereo unspecified)
inactive: Potency [1] | Potency [2] | Potency [3] | Potency [4] | Potency [6] | Potency [5]

O=C(NN=C1C[C@@H](O)[C@H](O)[C@H]2[C@@H]3C(=O)N(C[C@@H]4CCCO4)C(=O)[C@@H]3CC[C@@H]12)OCc1ccccc1
inactive: Potency [1] | Potency [2] | Potency [3] | Potency [4] | Potency [6] | Potency [5]

CC(CCN1CCCCc2nc(C)c(C)cc21)=NO[C@H](C)c1cn([C@@H]2COC[C@@H]2O)nn1
inactive: Potency [1] | Potency [2] | Potency [3] | Potency [4] | Potency [5]

COCC(=O)N1CCc2nc(-c3ccccc3)c3c(c2C1)CO[C@@H](C)C3
inactive: Potency [1] | Potency [2] | Potency [3] | Potency [4] | Potency [6] | Potency [5]

C=C(C(C)=O)C(O)c1ccc(Cl)cc1 (stereo unspecified)
inactive: Potency [1] | Potency [2] | Potency [3] | Potency [4] | Potency [5]

COC(=O)C1=C[C@@H]([C@@H](C)[C@H](OC)c2ccccc2Br)[C@@H]2OCCC[C@H]12
inactive: Potency [1] | Potency [2] | Potency [3] | Potency [4] | Potency [6] | Potency [5]

COC(=O)C1=C(C(=O)OC)[C@@H]2N(C)c3ccccc3[C@@]23CCC(=O)N(Cc2ccco2)C3=N1
inactive: Potency [1] | Potency [2] | Potency [3] | Potency [4] | Potency [6] | Potency [5]

COC(=O)N[C@H](CC(C)=O)c1cccs1
inactive: Potency [1] | Potency [2] | Potency [3] | Potency [4] | Potency [6] | Potency [5]

OC[C@H]1O[C@H](c2ccccc2)C=C[C@H]1OCc1cccc(Br)c1
inactive: Potency [1] | Potency [2] | Potency [3] | Potency [4] | Potency [6] | Potency [5]

COC(=O)CC1c2ccccc2C(Cc2ccc(OC)cc2)=C(C)N1C(=O)OC (stereo unspecified)
inactive: Potency [1] | Potency [2] | Potency [3] | Potency [4] | Potency [6] | Potency [5]

C=CCN1C(=O)[C@]2(OCCC=C[C@H]2C)c2c(Br)cccc21
inactive: Potency [1] | Potency [2] | Potency [3] | Potency [4] | Potency [6] | Potency [5]

CC1(O)C(=O)C=C2C=C(c3ccc(C#N)cc3)OC=C2C1=O (stereo unspecified)
inactive: Potency [1] | Potency [2] | Potency [3] | Potency [4] | Potency [6] | Potency [5]

COC(=O)C=C[C@H]1c2ccccc2[C@@H](OC)[C@@H]1C
inactive: Potency [1] | Potency [2] | Potency [3] | Potency [4] | Potency [5]

C=CCNC(=O)N1CCc2nc(-c3ccccc3)c3c(c2C1)CO[C@@H](C)C3
inactive: activity, negative = inhibition [1] -1.14% [at 1.12 µM] | Potency [2] | Potency [3] | Potency [4] | Potency [6] | Potency [5]

COC(=O)[C@H]1[C@@H](c2cccc(C(F)(F)F)c2)NC(=O)N(Cc2ccccc2)[C@@H]1C
inactive: Potency [1] | Potency [2] | Potency [3] | Potency [4] | Potency [6] | Potency [5]

C=CCN1C(=O)C2(CC(C)=C[C@@H](C)O2)c2c(Br)cccc21 (stereo partly specified)
inactive: Potency [1] | Potency [2] | Potency [3] | Potency [4] | Potency [6] | Potency [5]

O=C1OC2(CCCCC2)CC2=C1[C@H]1O[C@](c3ccsc3)(Cc3c1ccc1ccccc31)O2
inactive: Potency [1] | Potency [2] | Potency [3] | Potency [4] | Potency [6] | Potency [5]

COCCN1C(=O)N[C@@H](c2cccc(C(F)(F)F)c2)[C@H](C(C)=O)[C@H]1C
inactive: Potency [1] | Potency [2] | Potency [3] | Potency [4] | Potency [6] | Potency [5]

COCCN1C(=O)N[C@@H](c2cccc(C(F)(F)F)c2)[C@H](C(=O)OC)[C@H]1C
inactive: Potency [1] | Potency [2] | Potency [3] | Potency [4] | Potency [6] | Potency [5]

CCN1C(=O)[C@@H]2[C@H]3[C@H](O)[C@H](O)CC(=NOC[C@@H](C)[C@H](OCc4ccccc4)C(C)C)[C@@H]3CC[C@H]2C1=O
inactive: Potency [1] | Potency [2] | Potency [3] | Potency [4] | Potency [6] | Potency [5]

COC(=O)NC(CCc1ccccc1)C(C(=O)OC)C(=O)OC (stereo unspecified)
inactive: Potency [1] | Potency [2] | Potency [3] | Potency [4] | Potency [5]

COC(=O)N[C@@H](c1ccco1)[C@]1(C(C)=O)CCCC1=O
inactive: Potency [1] | Potency [2] | Potency [3] | Potency [4] | Potency [6] | Potency [5]

CC(C)CON=C1C[C@@H](O)[C@@H](O)[C@@H]2[C@H]3C(=O)N(c4ccc(F)cc4F)C(=O)[C@@H]3CC[C@@H]12
inactive: Potency [1] | Potency [2] | Potency [3] | Potency [4] | Potency [6] | Potency [5]

CN1c2ccccc2[C@@]2(O)C(=O)[C@@]1(C)[C@@H]1C=CCC[C@H]12
inactive: Potency [1] | Potency [2] | Potency [3] | Potency [4] | Potency [6] | Potency [5]

C=CCOC(=O)N[C@H](c1ccco1)C(C(C)=O)C(C)=O
inactive: Potency [1] | Potency [2] | Potency [3] | Potency [4] | Potency [6] | Potency [5]

C=C1CN2C(=NC(c3ccccc3)C(C(=O)OC)=C2C)O1 (stereo unspecified)
inactive: Potency [1] | Potency [2] | Potency [3] | Potency [4] | Potency [6] | Potency [5]

COC(=O)[C@H]1O[C@@H](c2cc(OC)c(C)c(OC)c2O)[C@H](C)[C@@H](O)[C@@H]1C
inactive: Potency [1] | Potency [2] | Potency [3] | Potency [4] | Potency [6] | Potency [5]

CCN1C(=O)N(C)C(c2ccccc2)C(C(C)=O)=C1C (stereo unspecified)
inactive: Potency [1] | Potency [2] | Potency [3] | Potency [4] | Potency [6] | Potency [5]

C=CCOC(=O)C1=C(C)N(CC)C(=O)NC1c1ccccc1 (stereo unspecified)
inactive: Potency [1] | Potency [2] | Potency [3] | Potency [4] | Potency [6] | Potency [5]

COC[C@H]1O[C@@H]2O[C@@H]1[C@@H](C=Cc1ccccc1)C[C@H]2C
inactive: Potency [1] | Potency [2] | Potency [3] | Potency [4] | Potency [6] | Potency [5]
